Hits are enriched below; roughly 12% of the tested compounds scored in any of these assays.
RORg inh: inhibitors of mouse ROR gamma transcriptional activity | P51450 | Drosophila S2 Gal4-RORgamma UAS-luciferase reporter, 20 h | Potency, µM (doses to about 53.6 µM), without a hit: at the highest dose activity change, negative = inhibition, hits mostly inhibitors | 310,000 compounds, 5.4% hits | AID 2551; also: nearly all actives have a fitted effect of over 60% in size
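Schneider cells (Drosophila), stable Gal4 DBD–ROR gamma + UAS-luc; 1 hr cmpd preincubation; Cu2+ induction 700 uM final; 20 hr ambient; luminescence.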
PLK1 PBD inh: PLK1 (human) polo-box domain binding inhibition; 360,000 compounds, 2.8% hits; Plk1 PBD binding of FITC phosphopeptide, fluorescence polarization; Potency, µM, inactives show max response, negative = inhibition, most hits filed as inhibitors; AID 720504; P53350; also: series mostly up to about 57 µM; nearly all actives have a fitted effect of over 65% in size
Target sequence (P53350 whole entry, looked up, the tested form may be a part): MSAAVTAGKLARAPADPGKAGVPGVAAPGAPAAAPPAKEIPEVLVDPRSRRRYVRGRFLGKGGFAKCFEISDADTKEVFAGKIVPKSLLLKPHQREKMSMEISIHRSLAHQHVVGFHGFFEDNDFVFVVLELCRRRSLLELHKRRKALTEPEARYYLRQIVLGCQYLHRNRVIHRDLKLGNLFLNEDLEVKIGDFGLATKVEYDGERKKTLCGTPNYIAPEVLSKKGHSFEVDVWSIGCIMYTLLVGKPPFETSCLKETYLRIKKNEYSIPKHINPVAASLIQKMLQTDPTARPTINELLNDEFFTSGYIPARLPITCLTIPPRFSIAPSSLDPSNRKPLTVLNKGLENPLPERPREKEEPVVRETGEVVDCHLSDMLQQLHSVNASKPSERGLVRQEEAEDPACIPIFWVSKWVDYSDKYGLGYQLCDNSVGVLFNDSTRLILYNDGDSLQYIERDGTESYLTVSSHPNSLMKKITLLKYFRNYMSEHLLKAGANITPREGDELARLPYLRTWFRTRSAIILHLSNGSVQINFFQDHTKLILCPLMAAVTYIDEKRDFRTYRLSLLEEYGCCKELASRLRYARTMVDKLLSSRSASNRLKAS
Gal4-VP16 FLuc: Gal4-VP16 reporter inhibition counter-screen | Potency, µM (titrated, usually from 53.6 µM), inactives show at the highest dose activity, negative = inhibition, actives largely listed as inhibitors | 310,000 compounds, 3.5% hits | Drosophila S2 Gal4-VP16 UAS-luciferase, luminescence, 20 h;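 also: Gal4-VP16 expression switched on by copper sulfate through the metallothionein promoter; nearly all actives have a fitted effect of over 50% in size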
Sfp PPTase inh: blocks B. subtilis Sfp PPTase activity | Q9F4F7 | Biochemical Sfp PPTase activity, qHTS | Potency, µM, for inactives: largest response in the series, negative = inhibition, most hits filed as inhibitors | 310,000 compounds, 3.5% hits;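 also: the enzyme is Sfp with the accession as filed and its product quenches rhodamine fluorescence; 0% = enzyme reaction without inhibitor and -100% = no enzyme wells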
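With Hepes-Na pH 7.6 buffer containing 10 mM MgCl2, Sfp (15 nM) modified BHQ-2-YbbR (12.5 uM) using rhodamine-CoA (5 uM). Two reads 30 minutes apart at 525/598 nm yielded each well's rate.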
ALDH1A1 block: inhibitors of human aldehyde dehydrogenase 1A1; P00352; Purified ALDH1A1, NADH fluorescence, propionaldehyde substrate; Potency, µM (highest dose often 75.3 µM), inactives show top-dose activity, negative = inhibition, hits mostly inhibitors; AID 1030; 220,000 compounds, 7.3% hits; active = well fitted inhibition curve with a large enough effect, not every such curve was filed as active; inconclusive = small, poorly fitted or top-dose-only effect, or another doubt; inactive = no such curve, though single readings can be large or run the other way;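 also: plate controls were no enzyme wells and a reference inhibitor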
Active calls of the source: *; ? = inconclusive; · = no result shown; [ ] = remark or other dose. Unless noted, calls follow the shape of the dose curve; as a rule, active = well fitted curve in the direction sought with a large enough effect; inconclusive = small, poorly fitted or top-dose-only effect, or another doubt; inactive = no such curve, though single readings can be large; an effect the other way counts as inactive or inconclusive. Unless noted, % is scaled to controls: 0 for no effect and ±100 for the full control effect; potency is read from the fitted curve at half-maximal effect.

SMILES | RORg inh | PLK1 PBD inh | Gal4-VP16 FLuc | Sfp PPTase inh | ALDH1A1 block
COC(=O)c1sccc1NC(=O)Nc1ccc(C)cc1 | -21% | -4% | -15% | -5% | ·
CC(C)n1c2ccccc2c2cc([N+](=O)[O-])ccc21 | -7% | -3% | -17% | -5% | 2%
CC1(c2nnnn2Cc2ccccc2)CCC(=O)N1c1ccc(N2CCOCC2)cc1 (stereo not drawn) | · | -16% | · | · | ·
Cc1c(C(=O)Nc2ccccc2)cn2c(nc3ccccc32)c1C#N | -41% | -4% | ? | 1% | ?
Cc1cccc(CN2CCN([C@@H](c3ccccc3)c3ccc(Cl)cc3)CC2)c1 | 8%[2.98 µM] | · | 1%[17 µM] | 10% | -3%[20.9 µM]
CCC(Sc1nnc(-c2ccc(C)c(Cl)c2)n1CC)C(=O)Nc1nccs1 (stereo not drawn) | 13µM* | -17% | ? | 6% | -9%
O=C(NNC(=O)C12CC3CC(CC(C3)C1)C2)c1ccccn1 | 0.5µM* | -11% | 4.5µM* | 12% | ·
CCCCNC(=O)c1nn2c(C(F)(F)F)cc(-c3ccc(OC)cc3)nc2c1Br | ? | 12µM* | -1% | 14% | ·
O=C(CN(C(=O)CCC(=O)Nc1nccs1)c1cccc(F)c1)NCc1ccc(F)cc1 | 35µM* | 1% | -5% | 1% | ·
CC(=O)c1ccc(NC(=S)NN2C(C)CCCC2C)cc1 (stereo not drawn) | 8.9µM* | -9% | ? | 12% | -6%
O=C(COC(=O)CN1C(=O)C(=O)c2ccccc21)OCN1C(=O)c2ccccc2C1=O | -13% | -8% | 3% | 5% | 0.089µM*
CCn1c(SCC(=O)c2ccc(Cl)cc2)nnc1-c1ccoc1C | ? | -19% | ? | -93% | ?
CCOC(=O)C1C(C)=C(Nc2ccc(OC)cc2)C(=O)N1c1ccc(OC)cc1 (stereo not drawn) | 4% | 2% | -3% | 5% | ?
O=C(NC1CCCCC1)C(c1ccc2ncccc2c1)N(Cc1ccccc1)C(=O)c1cccs1 (stereo not drawn) | -6% | -2% | -4% | -2% | ?
Cc1ccc(S(=O)(=O)Nc2cc3c(cc2N2CCOCC2)n(C)c(=O)c(=O)n3C)cc1 | -3% | -15% | -10% | -2% | ·
CC(=O)Nc1ccc(S(=O)(=O)NNC(=S)NCC2CCCO2)cc1 (stereo not drawn) | ? | -4% | -5% | 56µM* | ·
CCC(C)(C)NC(=O)c1ccc2c(c1)N(CC(=O)N1CCCC1)C(=O)C(C)(C)O2 | 1% | 3% | -7% | 26% | ·
Cn1c(=O)c(C(=O)COC(=O)c2cc(-c3ccco3)nc3ccccc23)c(N)n(CC2CC2)c1=O | ? | · | 7% | 22µM* | ?
CCOC(=O)C1=C(N)OC2=C(C(=O)CC(C)(C)C2)C1c1ccc(C)s1 (stereo not drawn) | 25% | -3% | -8% | ? | 13µM*
COc1cc(/C=C/[N+](=O)[O-])ccc1OC(=O)c1cc2ccccc2oc1=O | 16µM* | 13µM* | 7.1µM* | 3.5µM* | ·
CC(C)CNC(=O)c1cccc(NC(=O)C(C)Oc2ccccc2)c1 (stereo not drawn) | -1% | 27µM* | -11%[10 µM] | 9% | 3%
Cc1ccc(C(=O)N/C(=C\c2ccc(-c3ccccc3[N+](=O)[O-])o2)C(=O)NCCCN2CCOCC2)cc1 | -13% | 27µM* | ? | ? | ·
COC(=O)N/N=C/c1ccc([N+](=O)[O-])s1 | -19% | -20% | -22% | -13% | -1%
CC1(C(=O)NS(=O)(=O)C2CC2)CCCN(C(=O)/C=C/c2ccccc2)C1 (stereo not drawn) | · | 1% | · | · | ·
Cc1ccc(NCCC(=O)c2ccccc2)cc1Cl | 2% | 3% | 5% | 9% | 3.2µM*
SMILES | RORg inh | PLK1 PBD inh | Gal4-VP16 FLuc | Sfp PPTase inh | ALDH1A1 block
Cc1ccc(NC(=O)COc2ccc(N(C)C(=O)C(C)(C)C)cc2)cc1S(=O)(=O)N1CCCCC1 | · | 1% | · | · | ·
COC(=O)N1CCC2(CCCN(c3ccccn3)C2)CC1 | 1% | · | -6% | 3% | -91%
COc1ccc(-c2cn[nH]c2-c2ccc(OCc3ccc(F)cc3)cc2O)cc1OC | 1.6µM* | -15% | 3.5µM* | 45% | ·
CCc1ccc(Nc2n[n+](-c3ccccc3)c(-c3cc(OC)c(OC)cc3Br)s2)cc1 | 10µM* | -15% | -26% | -8% | ·
CC(C)C1NC2(C(=O)c3ccccc3C2=O)C2C(=O)N(c3ccc(F)cc3)C(=O)C12 (stereo not drawn) | -23% | ? | -3% | 25µM* | 1.3µM*
O=c1[nH][nH]c2c1[C@H](C1CCCC1)O[C@H](CCc1ccccc1)C2 | · | -25% | · | · | ·
COC(=O)c1ccc(C(NC(=O)OCc2ccccc2)/C(C)=C/[C@@H](C)C(=O)NCCc2c[nH]c3ccc(OC)cc23)cc1 (stereo partly drawn) | ? | · | -7% | 12% | -13%

Screening data deposited in PubChem by National Center for Advancing Translational Sciences (NCATS).
